Screening data from PubChem.
An excerpt weighted towards active compounds, which were near 6.7% of everything screened.
SW480 rerep: inducers of DNA re-replication in SW480 colon cancer cells; SW480 DNA re-replication, Hoechst DNA content imaging, 48 h; Potency, µM (doses to about 46.1 µM), inactives show at the top dose re-replication activation, most hits filed as activators; AID 624297; actives 1.8% (n = 340,000); note: % of control where 0% means no effect; nearly all actives have a fitted effect of over 55% in size
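Treated cells incubate 48 hr (37 C, 5% CO2), are stained 40 min with Hoechst, and nuclear fluorescence is enumerated; a rise in nuclei with high DNA signal marks re-replication.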
KB-3-1 tox: kills parental KB-3-1 adenocarcinoma cells. KB-3-1 viability, CellTiter-Glo ATP luminescence, 72 h. Potency, µM (highest dose often 46.1 µM), hits mostly cytotoxic. actives 1.4% (n = 400,000); note: % is set by controls: 0 for no effect and ±100 for the full control effect; nearly all actives have a fitted effect of over 60% in size
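Multi-concentration cytotoxicity screen in KB-3-1 cells grown in DMEM lacking phenol red with 10% FBS. After 72 h at 37 °C with compound, ATP-dependent luminescence was recorded.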
MCF10A rerep: inducers of DNA re-replication in MCF 10A breast cells; MCF 10A DNA re-replication, Hoechst nuclear intensity, 48 h; Potency, µM (doses to about 46.1 µM), without a hit: top-dose activity, positive = re-replication, usual class: activators; actives 2.9% (n = 350,000); note: % of control where 0% means no effect; nearly all actives have a fitted effect of over 50% in size
PINK1 modulator: PINK1 expression modulation | Potency, µM (highest dose often 76.6 µM), for inactives: top-dose activation (PINK1 increase), hits mostly activators | PINK1 immunofluorescence, high-content cytometry, 24 h | actives 0.2% (n = 410,000); active = well fitted activation curve with a large enough effect; inconclusive = small, poorly fitted or top-dose-only effect; cell line not stated here; note: % of control where 0% means no effect; nearly all actives have a fitted effect of over 65% in size
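Cells are seeded, rested 12 hours, then given compound at five concentrations or DMSO for 24 hours. After fixation, blocking and antibody staining, PINK1 amount and mitochondrial localization are scored; CCCP serves as control.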
KB-V1 MDR tox: kills drug-selected multidrug resistant KB-V1 cells | AID 1347076 | Potency, µM (titrated, usually from 46.1 µM), usual class: cytotoxic | KB-V1 MDR cells viability, CellTiter-Glo, 72 h | actives 3.4% (n = 400,000); note: % is set by controls: 0 for no effect and ±100 for the full control effect; nearly all actives have a fitted effect of over 60% in size
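Potencies derive from concentration-effect curves fitted to normalized luminescence (CellTiter-Glo) of KB-V1 cells treated for 72 h at 37 degrees C in phenol-red-free DMEM containing 10% FBS.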
* = called active by the depositor; i = inactive; ? = inconclusive; . = not tested or not shown; [ ] = dose if it differs, or a comment. Unless noted, calls come from the whole dose curve; as a rule, active = well fitted curve in the direction sought with a large enough effect; inconclusive = small, poorly fitted or top-dose-only effect, or another doubt; inactive = no such curve, though single readings can be large; an effect the other way counts as inactive or inconclusive. Potency is the fitted concentration of half-maximal effect.

SMILES	SW480 rerep	KB-3-1 tox	MCF10A rerep	PINK1 modulator	KB-V1 MDR tox
Nc1c(Cl)ncnc1N/N=C/c1ccccn1	?	8.2µM*	?	1%	i
O=c1[nH]c(NNC(=S)NCc2ccccc2)nc2c1C1(CCCCC1)Cc1ccccc1-2	-39%	i	12µM*	?	i
O=S(=O)(c1cccc(COc2ccc(Cl)cc2Cl)c1)N1CCOCC1	-8%	?	?	0%	?
Cc1ccccc1Nc1nc(-c2ccccc2)c(C(=O)Nc2cccnc2)s1	?	i	23µM*	-1%	i
Cc1ccc(Cl)cc1NC(=O)CC(O)(C(F)(F)F)C(F)(F)F	18µM*	?	27%	.	21µM*
Cc1ccc(CNC(=O)c2ccc(CSCc3ccccc3Cl)o2)cc1	.	.	.	1%	.
COc1ccc(OC)c(S(=O)(=O)Nc2ccc(Oc3ccccc3)cc2)c1	-10%	i	?	-7%[38.3 µM]	21µM*
O=C(NCCC1=CCCCC1)c1ccc2c(c1)N(Cc1ccc(Cl)cc1)C(=O)c1ccccc1S2(=O)=O	.	i	.	2%	?
COc1ccc(S(=O)(=O)Nc2ccccn2)cc1C(=O)Nc1ccccc1	-13%	i	4%	?	i
CCC(=O)NC(c1ccco1)c1cc(Cl)c2cccnc2c1O (configuration not stated)	2.6µM*	?	?	-1%	?
COc1ccc(C(=O)CC(Nc2ccc([N+](=O)[O-])cc2)c2ccc(Cl)cc2)cc1 (configuration not stated)	?	i	13%	-5%[38.3 µM]	6.5µM*
CCC(CC)NCc1ccc2c(c1)c1ccccc1n2CC	2%	i	21µM*	?	?
CNc1nc(N2CCCN(C)CC2)nc2cc(OC)c(OC)cc12	.	.	.	3%	.
COc1cc(OC)cc(-c2c(Sc3ccccc3)c3cc(-c4ccc5c(c4)OCCO5)ccc3n2C)c1	.	i	.	1%	i
CC(=O)n1cc(N(C(=O)CCl)c2ccc(C)cc2)c2ccccc21	?	18µM*	15µM*	0%	?
CCOc1ccc(CNS(=O)(=O)c2c(C(=O)N3CCCCCC3)c(C)n(C)c2C)cc1OC	.	i	.	0%	i
OC(CNCCC1C=Nc2ccccc21)Cn1c2ccc(Cl)cc2c2cc(Cl)ccc21 (configuration not stated)	?	?	5.2µM*	-6%	?
COc1ccc(C(C(=O)NC2CCCC2)N(C(=O)c2snc(-c3ccc(F)cc3)c2N)c2cccc(F)c2)cc1 (configuration not stated)	21µM*	i	?	?	i
CN(C)S(=O)(=O)c1ccc(C(=O)NCCN2C(=O)S/C(=C\c3cccnc3)C2=O)cc1	-8%	i	-6%	2%	i
Cc1ccc(CN2CCOc3ccc(CN4CCC(O)(c5cccnc5)CC4)cc3C2)cc1	.	.	.	1%	.
COc1ccc2[nH]c3c(c2c1)CCN1C(=O)N([C@@H](C)C(=O)NCc2ccc(F)cc2)C(=O)[C@]31C	11%	i	-3%	10%	i
O=C1C=C(c2ccc3[nH]ccc3c2)C[C@@H](c2ccc(F)cc2)C1	2%	?	21µM*	?	i
COc1ccccc1/C=N/NC(=O)c1nnn(-c2nonc2N)c1-c1cccs1	23µM*	i	-1%	0%	i
CCN(CC)c1ccc(/C=N/NC(=O)c2ccc3nc[nH]c3c2)c(O)c1	21µM*	?	26%	12%	i
Cc1cnnc2ccccc12	.	i	.	.	i
Cc1nc2ccccc2n1CC(=O)NC1CCCCCC1	-12%	?	0%	3%	15µM*
CC(C)(C)OC(=O)N1CCC(c2c(C(=O)NC3CCCCC3)cnn2-c2cccc(F)c2)CC1	.	i	.	1%	i
COC(=O)c1cc2c(C)nn(-c3ccccc3)c2s1	14%	i	3%	7%	?
COC(=O)c1c(NC(=O)Cc2cccs2)sc(C(=O)NC2CCCCC2)c1C	?	i	4%	?	i
COc1ccc(CC(=O)Nc2sc3c(c2C(N)=O)CCCC3)cc1	-2%	i	?	9%	?
